VDR inhibitor: Inhibitors of the vitamin D receptor (VDR): qHTS; VDR-SRC2-3 peptide fluorescence polarization, 2 h; Vitamin D3 receptor (Homo sapiens), P11473; Potency, µM, hits mostly inhibitors; AID 504847, 2011; 400,000 compounds, 0.93% hits
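The screen uses fluorescence polarization to detect compounds that interfere with recruitment of the SRC2-3 coactivator peptide to VDR; plates are read after 2 h at room temperature.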
PLK1 PBD inh: qHTS for Inhibitors of PLK1-PDB (polo-like kinase 1 - polo-box domain): Primary Screen. 360,000 compounds, 2.8% hits. Potency, µM, usual class: inhibitors. Serine/threonine-protein kinase PLK1 (Homo sapiens), P53350. Plk1 PBD binding of FITC phosphopeptide, fluorescence polarization; also: series mostly up to about 57 µM; nearly all actives have a fitted effect of over 65% in size
Target sequence (P53350 whole entry, looked up, the tested form may be a part): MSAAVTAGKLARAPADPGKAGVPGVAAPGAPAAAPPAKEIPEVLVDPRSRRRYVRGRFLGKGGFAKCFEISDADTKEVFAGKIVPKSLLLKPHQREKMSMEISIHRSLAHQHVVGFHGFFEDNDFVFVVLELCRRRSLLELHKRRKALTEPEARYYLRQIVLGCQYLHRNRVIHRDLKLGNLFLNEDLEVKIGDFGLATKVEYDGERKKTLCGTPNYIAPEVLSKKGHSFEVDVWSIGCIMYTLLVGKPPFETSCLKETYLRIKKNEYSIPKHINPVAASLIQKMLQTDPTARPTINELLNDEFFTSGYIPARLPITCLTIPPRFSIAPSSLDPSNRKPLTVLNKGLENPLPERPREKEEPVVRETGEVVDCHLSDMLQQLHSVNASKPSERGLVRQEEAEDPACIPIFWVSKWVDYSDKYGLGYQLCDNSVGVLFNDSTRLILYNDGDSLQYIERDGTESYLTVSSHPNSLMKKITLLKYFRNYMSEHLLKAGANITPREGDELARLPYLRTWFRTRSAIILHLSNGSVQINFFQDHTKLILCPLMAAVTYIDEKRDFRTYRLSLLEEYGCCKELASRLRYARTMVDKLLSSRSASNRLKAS
JMJD2A Tudor: qHTS Assay for Inhibitors of JMJD2A-Tudor Domain; AlphaScreen JMJD2A-Tudor / H3K4me3 peptide binding; Potency, µM (series often up to 114 µM), actives largely listed as inhibitors; 390,000 compounds, 4.4% hits; AID 504339, 2011; also: nearly all actives have a fitted effect of over 50% in size
G9a block: qHTS Assay for Inhibitors of Histone Lysine Methyltransferase G9a; Histone-lysine N-methyltransferase EHMT2 (Homo sapiens), Q96KQ7; G9a H3K9 monomethylation, AlphaScreen, 2 h; Potency, µM (highest dose often 102 µM), hits mostly inhibitors; 350,000 compounds, 8.8% hits; also: nearly all actives have a fitted effect of over 75% in size
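G9a (20 nM) preincubated 15 min RT with compounds, then 500 nM biotinylated H3K9 peptide and 20 uM SAM added; 2 h RT reaction. Monomethyl-H3K9 product detected by AlphaScreen with anti-H3K9me1 antibody, streptavidin donor and anti-rabbit IgG acceptor beads.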
HP1b binding inh: HTS for Inhibitors of HP1-beta Chromodomain Interactions with Methylated Histone Tails; Chromobox protein homolog 1 (Homo sapiens), P83916; AlphaScreen HP1-beta / biotin-H3K9me3 peptide binding; Potency, µM (highest dose often 114 µM), usual class: inhibitors; 390,000 compounds, 0.56% hits; also: nearly all actives have a fitted effect of over 70% in size
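AlphaScreen: HP1-beta (50 nM) preformed 30 min with biotin-H3(1-18)K9me3 peptide (50 nM) in PBS pH 7.4, 0.01% Tween-20. Compound added for 30 min at RT, then streptavidin donor/nickel chelate acceptor beads (10 ug/mL) for 30 min.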
BAZ2B block: qHTS Assay for Inhibitors of BAZ2B | 360,000 compounds, 4.4% hits | AlphaScreen BAZ2B-H3K14Ac peptide displacement | Potency, µM (top dose mostly 114 µM), hits mostly inhibitors; also: nearly all actives have a fitted effect of over 60% in size
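Compounds, titrated to a top concentration of 110 uM, were incubated 30 min at room temperature with preformed BAZ2B/acetyl-K14 H3 peptide complex (50 nM each). Proximity signal was measured by AlphaScreen after 20 min with beads.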
Large screens that a line does not name were inactive; ! = repeats disagree. An excerpt weighted towards active compounds, which were near 11% of everything screened. Calls follow the shape of the dose curve; as a rule, active = well fitted curve in the direction sought with a large enough effect; inconclusive = small, poorly fitted or top-dose-only effect, or another doubt; inactive = no such curve, though single readings can be large; an effect the other way counts as inactive or inconclusive.

COc1ccccc1-c1sc2cc3c(cc2c1-c1ccc(OCCN2CCOCC2)cc1)OCO3	JMJD2A Tudor 50µM (no result: G9a block, BAZ2B block)
COc1ccc(C(C)=O)cc1CSc1nnc(Nc2ccc(C)cc2C)s1	JMJD2A Tudor inconclusive, G9a block 35µM
COc1ccc(OC)c(N2C(=O)C(Cl)=C(N3CCCCC3)C2=O)c1	G9a block inconclusive (no result: BAZ2B block)
CN(N=O)C(=O)N[C@H]1[C@@H](O)[C@H](O)[C@H](CO)O[C@@H]1O	none (no result: PLK1 PBD inh, JMJD2A Tudor, HP1b binding inh, BAZ2B block)
Cc1cc(C)cc(NC(=O)c2ccc3oc(=O)c(S(=O)(=O)c4ccc(F)cc4)cc3c2)c1	none (no result: PLK1 PBD inh)
COc1cccc(C(=O)NCCS(=O)(=O)NCCc2ccccc2)c1	G9a block 45µM
Cc1ccc(-c2cc(-c3ccc(Cl)cc3)c(C#N)c(N)n2)o1	VDR inhibitor inconclusive, PLK1 PBD inh 21.2µM, JMJD2A Tudor 79.4µM, G9a block 5.62µM, BAZ2B block 56.2µM
CCOc1ccc(-n2c(=O)c3c4c(sc3n(CC(=O)NC(C)CC)c2=O)CCC4)cc1 (configuration not stated)	none (no result: PLK1 PBD inh)
Cc1ccc(C(=O)CSc2nc(N)cc(=O)[nH]2)cc1	none
CCCc1cc(N2CCN(C(=O)c3ccco3)CC2)n2c(nc3ccccc32)c1C#N	G9a block 16µM
CCOC(=O)c1ccc(NC(=O)CCn2ccc(C)n2)cc1	none (no result: PLK1 PBD inh)
O=C(Nc1nc(-c2cccs2)cs1)c1cccc(S(=O)(=O)N2CCCCC2)c1	G9a block 13µM, BAZ2B block inconclusive
COc1ccc(C(=O)NCC23C=CC(O2)C2C(=O)N(Cc4ccccc4)C(=O)C23)cc1 (configuration not stated)	G9a block inconclusive
Cc1c(C(=O)N(C)Cc2ccc(F)cc2)sc(=O)n1Cc1ccccc1C#N	none (no result: VDR inhibitor, JMJD2A Tudor, G9a block, HP1b binding inh, BAZ2B block)
CCOc1ccc2nc(NS(=O)(=O)c3ccc4c(c3)n(C)c(=O)n4C)sc2c1	G9a block inconclusive, BAZ2B block 56.2µM
CCOC(=O)c1c(S(=O)(=O)NCCCc2ccco2)c(C)n(C)c1C	JMJD2A Tudor inconclusive, G9a block 45µM, BAZ2B block 56µM
Cc1cn([C@H]2C[C@H](O)[C@@H](CNCc3cccn3-c3ccncc3)O2)c(=O)[nH]c1=O	PLK1 PBD inh 1.1µM (no result: VDR inhibitor, JMJD2A Tudor, G9a block, HP1b binding inh, BAZ2B block)
CCc1[nH]c(=O)c(C#N)c2c1CCCC2	none
Cc1ccc(CSc2cc(C)[nH]c(=O)n2)cc1	BAZ2B block 50µM
COc1ccccc1C(=O)NCCC(=O)NC(C)c1ccc(-n2ccnc2)cc1 (configuration not stated)	G9a block 20µM
C=CCSC1=C(C#N)C(c2ccccc2OCC)C(C#N)C(=O)N1 (configuration not stated)	PLK1 PBD inh 27µM, G9a block 45µM
COC(=O)C1Cc2c([nH]c3ccccc23)C(C)N1 (configuration not stated)	JMJD2A Tudor inconclusive, G9a block 20µM
CCOC(=O)CCC(NC(=O)CC(=O)NC(CCC(=O)OCC)C(=O)OCC)C(=O)OCC (configuration not stated)	G9a block 71µM
Cc1nc(N)sc1-c1csc(N(C)c2ccc(O)cc2)n1	JMJD2A Tudor 56.2µM, G9a block 44.7µM
COc1ccc(N(CC(=O)N2CCc3ccccc3C2)S(C)(=O)=O)cc1Cl	G9a block 50µM
Cc1ncsc1CCOC(=O)c1ccc(Cl)cc1	none
Cc1[nH]nc(SCC(=O)Nc2ccc(C#N)cc2)c1[N+](=O)[O-]	G9a block 35µM
Cc1nnc(SCC(=O)c2c(N)n(C)c(=O)n(C)c2=O)[nH]c1=O	PLK1 PBD inh 24µM
N=C(N)c1ccc(OCCCCCOc2ccc(C(=N)N)cc2)cc1	none
O=C(Nc1ccc(F)cc1F)c1ccc(-n2cnnc2)cc1	none (no result: PLK1 PBD inh)
Cc1ccc(N2C(=O)[C@@H]3C(c4cccnc4)=NO[C@@H]3C2=O)cc1	none
COc1ccc2c(c1)c(-c1csc(N)n1)c(C)n2C	BAZ2B block 79µM
Cc1cccnc1NC(=O)c1ccc2c(c1)OCCO2	none
CN(CC(=O)Nc1ccccc1Cl)C(=O)Cn1cnc2ccccc2c1=O	G9a block inconclusive
O=C(CN1c2cccc3cccc(c23)S1(=O)=O)Nc1ccc(S(=O)(=O)N2CCOCC2)cc1	G9a block 7.9µM
COc1cccc(-c2nc(N3CCN(c4ccccc4)CC3)c3ccccc3n2)c1O	JMJD2A Tudor inconclusive, HP1b binding inh inconclusive
CCCOc1ccc(C2C(C(=O)/C=C/c3ccco3)=C(O)C(=O)N2CCN2CCOCC2)cc1OC (configuration not stated)	JMJD2A Tudor inconclusive, G9a block 44.7µM (no result: BAZ2B block)
CC(C)CC(=O)Nc1ccc2nn(-c3ccccc3)nc2c1	none
COc1ccccc1CNC(=O)c1cn(C)c2ccc(S(=O)(=O)N3CCCC3)cc2c1=O	none
O=S(=O)(c1ccsc1)N1CCN(c2nc(-c3cccs3)nc3ccccc23)CC1	none (no result: VDR inhibitor, PLK1 PBD inh, G9a block, HP1b binding inh, BAZ2B block)
Cc1ccc(S(=O)(=O)N/N=C\c2cccnc2)cc1	none
COc1ccc(C2NC(Cc3ccccc3)(C(=O)O)C3C(=O)N(c4ccccc4OC)C(=O)C23)cc1 (configuration not stated)	G9a block 50µM
Cc1ccc(-n2c(C)cc(/C=c3/sc4nc5ccccc5n4c3=O)c2C)cc1	JMJD2A Tudor inconclusive, G9a block inconclusive
Cc1ccc(C(=O)NC(=S)NNC(=O)c2ccccc2[N+](=O)[O-])cc1	VDR inhibitor inconclusive, PLK1 PBD inh inconclusive, JMJD2A Tudor 56µM, G9a block 8.9µM
Oc1ccc(C2C(c3ccccc3)=NN=C(c3ccc(Cl)cc3)N2O)c(O)c1 (configuration not stated)	G9a block 11µM
COc1ccc(CCNC(=O)CSc2nc3ccccc3nc2Cc2ccc(C)cc2)cc1OC	none (no result: PLK1 PBD inh)
Cc1ccccc1NCC(=O)N/N=C\C=C\c1cccc([N+](=O)[O-])c1	JMJD2A Tudor 50.1µM, G9a block inconclusive, BAZ2B block inconclusive
O=C(O)c1ccccc1Nc1ccc([N+](=O)[O-])cc1	G9a block inconclusive
CCOC(=O)c1sc(=S)[nH]c1C	JMJD2A Tudor 14µM, HP1b binding inh inconclusive (no result: G9a block, BAZ2B block)
COc1ccc(C2Nc3ccccc3C(=O)N2Cc2ccccc2)cc1COc1ccc(F)cc1 (configuration not stated)	none (no result: VDR inhibitor, PLK1 PBD inh, G9a block, HP1b binding inh, BAZ2B block)
Cc1ccc(CNC(=O)C2CCC(=O)N(Cc3ccc(Cl)cc3)C2)cc1F (configuration not stated)	none (no result: G9a block)
NC(=S)NNc1c(F)c(F)c(F)c(F)c1F	PLK1 PBD inh 27µM, JMJD2A Tudor inconclusive, G9a block 35µM, HP1b binding inh inconclusive
CC(NCc1cccs1)C(=O)NC1CCCCC1 (configuration not stated)	JMJD2A Tudor 20µM, G9a block inconclusive, HP1b binding inh inconclusive, BAZ2B block 40µM
O=C(NN1C(=O)/C(=C\c2ccc(O)c([N+](=O)[O-])c2)SC1=S)c1ccccc1Cl	JMJD2A Tudor 56µM, G9a block 4µM, BAZ2B block 40µM

Bioassay records (PubChem)
